Among all 1,900 compounds or so, about 250 (13%) were called active. Not shown: some 4% with an inconclusive outcome.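 Rule for the calls: active = fitted curve reaches 40% rescue activity at or below the top valid dose, in every test run; inconclusive = test runs disagree, some active and some inactive; inactive = every run misses the threshold or moves the wrong way.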 These entries were drawn from the full list. Results with a measured potency or affinity are listed apart.
Assay: suppressors of statin myotoxicity in myotubes, dose response, cell-based, C2C12 myotubes, ATP luminescence, cherry pick (AID 624405);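 note: myotubes are challenged with simvastatin at 10 µM to lower ATP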
Conditions: C2C12 myotubes + simvastatin, 48 h, scaled: DMSO wells 0, geranylgeraniol wells 100; series mostly up to 19.5 µM; rescue activity (ATP increase): at the top concentration

SMILES	rescue activity (ATP increase)
C[C@@H]1CN([C@@H](C)CO)C(=O)c2cc(NC(=O)Cc3cn(C)c4ccccc34)ccc2O[C@H]1CN(C)S(=O)(=O)c1cccs1	4.86% [at 21 µM] (inactive)
CC(C)(C)c1cc(C(F)(F)F)c(C#N)c(=O)[nH]1	-3.83% (inactive)
C=CCn1c(COc2ccc(Cl)cc2)nnc1SCC(=O)c1c(N)n(C)c(=O)n(C)c1=O	29.1% (inactive)
COc1ccc(S(=O)(=O)Nc2ccc3c(c2)CC(=O)N([C@H](C)CO)C[C@@H](C)[C@@H](CN(C)Cc2ccc(C(F)(F)F)cc2)O3)cc1	14.3% [at 21 µM] (inactive)
CCOC(=O)C1CCN(C=Nc2cc(C)on2)CC1	-10.6% (inactive)
COc1ccc(S(=O)(=O)Nc2ccc3c(c2)C(=O)N([C@@H](C)CO)C[C@H](C)[C@@H](CN(C)S(=O)(=O)c2ccc(F)cc2)OCCCC[C@H](C)O3)cc1	0.305% (inactive)
NC(=O)C1CCN(Cc2nc3cc(Cl)ccc3c(=O)[nH]2)CC1	9.91% (inactive)
C[C@@H]1CCCCO[C@@H](CN(C)C(=O)Nc2cccc3ccccc23)[C@H](C)CN([C@@H](C)CO)C(=O)c2cc(NS(=O)(=O)c3ccc(Cl)cc3)ccc2O1	8.11% (inactive)
CCC/C(=C1/c2ccccc2C(=O)N1c1ccccc1)c1ccc2c(c1)OCCO2	10.9% (inactive)
C[C@H](CO)N1C[C@H](C)[C@@H](CN(C)Cc2ccccc2F)Oc2ncc(C3=CCCCC3)cc2C1=O	-21.6% (inactive)
C[C@@H]1CN([C@H](C)CO)C(=O)Cc2cc(NC(=O)Cc3cn(C)c4ccccc34)ccc2O[C@H]1CN(C)Cc1ccc(-c2ccccc2)cc1	9.45% (inactive)
COc1ccc(CNc2ncnc3cc(OC)c(OC)cc23)cc1	-9.96% (inactive)
COc1ccccc1CNc1ncnc2c1nnn2Cc1ccccc1	7.95% (inactive)
CC(c1ccco1)N(C(=O)Nc1ccc(Cl)cc1)c1ccccn1 (configuration not stated)	-25.4% (inactive)
COc1ccccc1-c1nnc(SCC(=O)N2CC(C)CC(C)C2)o1 (configuration not stated)	20% (inactive)
COc1ccc(-n2nnnc2SCC(=O)N2CCCc3ccccc32)cc1OC	29% (inactive)
CNC[C@@H]1Oc2ccc(NC(=O)Nc3ccc(C(F)(F)F)cc3)cc2CC(=O)N([C@@H](C)CO)C[C@@H]1C	-3.3% (inactive)
CCOc1cc(CNCc2ccncc2)cc(Br)c1OCc1ccccc1F	-28% (inactive)
COc1ccc2c(c1)c(C(=O)OCCN(C)C)c(C)n2C	37.3% (inactive)

SMILES	rescue activity (ATP increase)
O=C(COc1ccccc1)Nc1ccc(S(=O)(=O)N2CCCC2)cc1	-27.4% (inactive)
Cc1c(C(=O)N2CCOCC2)oc2ccc(S(=O)(=O)N3CCCC3)cc12	1.94% (inactive)
C[C@H]1CCCCO[C@@H](CN(C)C(=O)Nc2cccc3ccccc23)[C@@H](C)CN([C@@H](C)CO)C(=O)c2cc(NS(=O)(=O)c3ccc(Cl)cc3)ccc2O1	27.8% (inactive)
C[C@@H]1CN([C@H](C)CO)C(=O)c2cc(C3=CCCCC3)cnc2O[C@@H]1CN(C)Cc1ccccc1F	9.58% (inactive)
Cc1noc(C)c1NC(=O)Nc1ccc2c(c1)C(=O)N([C@@H](C)CO)C[C@@H](C)[C@H](CN(C)S(=O)(=O)c1c(C)noc1C)OCCCC[C@@H](C)O2	-8.13% (inactive)
COc1cc(CCC(=O)OCc2nnc(-c3ccccc3)o2)cc(OC)c1OC	71.2% (inactive)
Nc1nnnn1NCc1cccc(OCc2ccccc2)c1	45.5% (inactive)
Cc1ccc(N2C(N)=NC(N)=NC2(C)C)c(C)c1	-3.46% (inactive)
CCOC(=O)N1CCN(C(=O)c2ccc3c(=O)n(CCc4ccccc4)c(=O)[nH]c3c2)CC1	3.38% (inactive)
CN1C(=O)c2cc(NS(=O)(=O)c3ccc(Cl)cc3)ccc2OC[C@@H]2O[C@@H](CC(=O)N3CCc4ccccc4C3)CC[C@H]21	24.8% (inactive)
COc1cccc(C(=O)CN2C3=NCCCN3c3ccccc32)c1	-55.7% (inactive)
CCCCN1C(=O)NC(NC(C)=O)(C(F)(F)F)C1=O (configuration not stated)	20.1% (inactive)
Cc1cccc(N=c2oc3cc(O)ccc3cc2C(N)=O)c1	0.245% (inactive)
O=C(Cn1ncc2c3ccccc3n(Cc3cccc(Cl)c3)c2c1=O)NCC1CCCO1 (configuration not stated)	21.1% (inactive)
O=c1c2ccccc2n(Cc2ccc(F)cc2)c(=O)n1C1CCCC1	-1.96% (inactive)
N#Cc1cc(-c2ccccc2)nnc1Sc1ccc(Cl)cc1	-22% (inactive)
COc1ccc(CN(Cc2cccn2C)C(=O)c2cc3cc(OC)ccc3[nH]2)cc1	11.4% (inactive)
Cn1c(-c2ccc(F)cc2)cnc1NCc1ccc(F)cc1	-41.3% (inactive)
COc1cc(NC(=O)c2cccs2)c(C(=O)OCC(=O)NCc2ccco2)cc1OC	-6.19% (inactive)

SMILES	rescue activity (ATP increase)
Cc1ccc(CNC(=O)CNS(=O)(=O)c2cccc3nsnc23)cc1	-8.33% (inactive)
COc1ccc(S(=O)(=O)Nc2ccc3c(c2)C(=O)N([C@H](C)CO)C[C@@H](C)[C@H](CN(C)S(=O)(=O)c2ccc(F)cc2)OCCCC[C@H](C)O3)cc1	11.2% (inactive)
CNC[C@@H]1Oc2ccc(NS(=O)(=O)c3c(C)noc3C)cc2C(=O)N([C@@H](C)CO)C[C@@H]1C	26.8% (inactive)
Cc1nc(CSc2ccc(Cl)cc2)cc(N2CC(C)OC(C)C2)n1 (configuration not stated)	-17.7% (inactive)
CC1CC(C)CN(CCCNC(=O)c2ccc3c(c2)NC(=O)C(N2CCCCC2)S3)C1 (configuration not stated)	-22.8% (inactive)
O=C(Nc1cc(Br)ccc1O)c1cc(-c2cccs2)on1	-16.9% (inactive)
CC(=O)c1cccc(NC(=O)c2cc(-c3cccs3)on2)c1	39.1% (inactive)
O=C(Nc1cccc(C(F)(F)F)c1)c1cc(-c2cccs2)on1	-19.6% (inactive)
Cc1ccc(NC(=O)c2cc(-c3cccs3)on2)cc1	-5.35% (inactive)
CCN(CCCNC(=O)C1CCC(=O)N1C(C)C)c1cccc(C)c1 (configuration not stated)	26.9% (inactive)
Cc1noc(C)c1S(=O)(=O)Nc1ccc2c(c1)C(=O)N([C@@H](C)CO)C[C@H](C)[C@H](CN(C)Cc1ccc3c(c1)OCO3)O2	-0.012% (inactive)
O=C(Nc1ccccc1)Oc1cccc2cccnc12	-6.01% (inactive)
COc1ccc(S(=O)(=O)Nc2ccccc2C(=O)NC(C)(C)C)cc1OC	33.8% (inactive)
COc1ccccc1NS(=O)(=O)c1cccc(NC(=O)c2ccc3ccccc3n2)c1	4.04% (inactive)
C#CCOC(=O)c1ccccc1C(=O)N(CC)CC	-18.7% (inactive)
O=C(CCN1CCc2ccccc21)c1ccc2c(c1)OCCO2	-0.935% [at 10 µM] (inactive)
COc1ccc(C2CC(=O)Oc3c(C(CCN4CCCCC4)c4ccc(N(C)C)cc4)c(OC)cc(OC)c32)cc1 (configuration not stated)	-41.5% (inactive)
O=C(Nc1cnn(Cc2ccccc2)c1)c1cc2nc(-c3ccco3)cc(C(F)(F)F)n2n1	-13.4% (inactive)
COc1ccc(S(=O)(=O)Nc2cccc3c2O[C@H](CN(C)CC2CCCCC2)[C@H](C)CN([C@H](C)CO)C3=O)cc1	-8.94% (inactive)
